Screening data: PubChem, National Center for Advancing Translational Sciences (NCATS)
G9a block: qHTS Assay for Inhibitors of Histone Lysine Methyltransferase G9a. Histone-lysine N-methyltransferase EHMT2 (Homo sapiens), Q96KQ7. G9a H3K9 monomethylation, AlphaScreen, 2 h. Potency, µM (top dose mostly 102 µM), for the others: at the highest dose activity, negative = inhibition, most hits filed as inhibitors. 8.8% of 350,000 active; further: on the % scale 0 is the no-effect control and ±100 the full control effect; nearly all actives have a fitted effect of over 75% in size
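Enzyme 20 nM + cpd, 15 min RT; add b-H3K9 pep 500 nM / SAM 20 uM; 2 h RT; anti-H3K9me1 Ab 0.5 ug/mL + SA donor / anti-rabbit acceptor beads 20 ug/mL each, 10 min; AlphaScreen read.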
Sfp inh: qHTS Assay for Inhibitors of Bacillus subtilis Sfp phosphopantetheinyl transferase (PPTase). 3.5% of 310,000 active. Biochemical Sfp PPTase activity, qHTS. Potency, µM, inactives show largest response in the series, negative = inhibition, actives largely listed as inhibitors. AID 1490, 2009;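 further: the enzyme is Sfp with the accession as filed and its product quenches rhodamine fluorescence; 0% = enzyme reaction without inhibitor and -100% = no enzyme wells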
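Reaction rates are the 30-min fluorescence difference (ex 525, em 598 nm) in wells containing 15 nM Sfp, 5 uM rhodamine-CoA and 12.5 uM BHQ-2-YbbR at pH 7.6 with 10 mM MgCl2.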
BAZ2B block: qHTS Assay for Inhibitors of BAZ2B; Bromodomain adjacent to zinc finger domain protein 2B (Homo sapiens), Q9UIF8; AlphaScreen BAZ2B-H3K14Ac peptide displacement; Potency, µM (highest dose often 114 µM), for the others: top-dose activity change, negative = inhibition, actives largely listed as inhibitors; 4.4% of 360,000 active; AID 504333, 2011; further: on the % scale 0 is the no-effect control and ±100 the full control effect; nearly all actives have a fitted effect of over 60% in size
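BAZ2B (50 nM) with biotin-H3(5-23)K14Ac peptide (50 nM) in PBS pH 7.4, 0.01% Tween-20, preformed 30 min, then compound 30 min at room temperature; top concentration 110uM. AlphaScreen streptavidin donor/nickel chelate acceptor beads (10 ug/mL final), 20 min dark, signal read.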
JMJD2A Tudor: qHTS Assay for Inhibitors of JMJD2A-Tudor Domain; AID 504339, 2011; Potency, µM (series often up to 114 µM), inactives show top-dose activity change, negative = inhibition, most hits filed as inhibitors; AlphaScreen JMJD2A-Tudor / H3K4me3 peptide binding; 4.4% of 390,000 active; Lysine-specific demethylase 4A (Homo sapiens), O75164; further: on the % scale 0 is the no-effect control and ±100 the full control effect; nearly all actives have a fitted effect of over 50% in size
Target sequence (O75164 whole entry, looked up, the tested form may be a part): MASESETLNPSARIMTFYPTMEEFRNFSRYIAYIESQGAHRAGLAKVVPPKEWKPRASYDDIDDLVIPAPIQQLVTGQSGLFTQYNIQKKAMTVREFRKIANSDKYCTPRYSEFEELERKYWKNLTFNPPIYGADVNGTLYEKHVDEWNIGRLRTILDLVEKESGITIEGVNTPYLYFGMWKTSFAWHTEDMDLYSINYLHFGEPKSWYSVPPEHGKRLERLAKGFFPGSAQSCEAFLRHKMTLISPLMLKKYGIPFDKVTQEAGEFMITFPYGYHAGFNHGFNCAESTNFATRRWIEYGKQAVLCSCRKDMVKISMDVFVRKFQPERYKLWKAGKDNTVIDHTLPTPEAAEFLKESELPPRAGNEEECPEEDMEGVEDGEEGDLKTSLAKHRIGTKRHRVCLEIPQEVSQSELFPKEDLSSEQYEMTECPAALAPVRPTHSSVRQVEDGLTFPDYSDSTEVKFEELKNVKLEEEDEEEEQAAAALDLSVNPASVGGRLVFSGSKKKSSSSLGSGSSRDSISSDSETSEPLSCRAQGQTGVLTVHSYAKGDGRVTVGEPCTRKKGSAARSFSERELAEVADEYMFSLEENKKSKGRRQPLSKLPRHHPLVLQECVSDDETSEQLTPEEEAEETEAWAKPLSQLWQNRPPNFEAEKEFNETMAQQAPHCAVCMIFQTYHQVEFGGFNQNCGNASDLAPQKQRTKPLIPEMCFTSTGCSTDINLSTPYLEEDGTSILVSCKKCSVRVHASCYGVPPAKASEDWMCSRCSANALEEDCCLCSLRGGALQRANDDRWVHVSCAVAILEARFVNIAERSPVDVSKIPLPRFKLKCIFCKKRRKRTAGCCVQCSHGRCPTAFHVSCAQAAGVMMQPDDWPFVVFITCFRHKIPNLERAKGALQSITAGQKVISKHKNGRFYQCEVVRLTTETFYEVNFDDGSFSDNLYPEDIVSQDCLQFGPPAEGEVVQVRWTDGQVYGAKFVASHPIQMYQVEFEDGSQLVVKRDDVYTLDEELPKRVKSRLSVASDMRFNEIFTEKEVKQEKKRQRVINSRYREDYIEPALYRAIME
HP1b binding inh: HTS for Inhibitors of HP1-beta Chromodomain Interactions with Methylated Histone Tails. Potency, µM (series often up to 114 µM), inactives show top-dose activity change, negative = inhibition, hits mostly inhibitors. AlphaScreen HP1-beta / biotin-H3K9me3 peptide binding. 0.56% of 390,000 active. Chromobox protein homolog 1 (Homo sapiens), P83916. AID 540317, 2011; further: nearly all actives have a fitted effect of over 70% in size
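Compound inhibition of the preformed complex between 50 nM HP1-beta and 50 nM biotinylated H3K9me3 peptide was read by AlphaScreen. Buffer was PBS pH 7.4 with 0.01% Tween-20. Incubations ran 30 min at room temperature, with 10 ug/mL donor/acceptor beads.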
* = called active by the depositor; ! = a repeat was not active; [ ] = another dose, or the depositor's remark. Only some compounds are listed: those with a hit (about 12% of all), similar ones and a draw of the others. The call rests on the fitted dose curve; in most records, active means well fitted curve in the direction sought with a large enough effect; inconclusive means small, poorly fitted or top-dose-only effect, or another doubt; inactive means no such curve, though single readings can be large; an effect the other way counts as inactive or inconclusive. Potency means the concentration at half of the fitted maximal effect.

What do the screens show for `CCn1c(CCNC(=O)c2cccs2)n[nH]c1=S`?
G9a block: inconclusive; Sfp inh: -3%; BAZ2B block: 24%; JMJD2A Tudor: inconclusive; HP1b binding inh: 34%

How did CCOC(=O)C1=C(N)N(c2ccccc2)C(=O)C1 do in these assays?
G9a block: 17%[12.7 µM]; Sfp inh: 6%; BAZ2B block: -3%; JMJD2A Tudor: 3.5µM*; HP1b binding inh: inconclusive

Results for CC1=C(C)CS(=O)N(S(=O)(=O)c2ccccc2)C1 (centres undefined) ?
G9a block: 8.9µM*; Sfp inh: 14µM*; BAZ2B block: 3%; JMJD2A Tudor: -20%; HP1b binding inh: 30%

What do the screens show for `Cc1ccc(N2C(=O)[C@@H]3C(c4cccnc4)=NO[C@@H]3C2=O)cc1`?
G9a block: -15%[12.7 µM]; Sfp inh: 50µM*; BAZ2B block: -5%; JMJD2A Tudor: -21%; HP1b binding inh: 22%

How did CCc1cc2c(nc1CC)CCN(CC/C(C)=N/OC[C@H]1O[C@H](c3ccccc3)C=C[C@@H]1Oc1ccc(OC)cc1)C2 do in these assays?
G9a block: 45µM*; Sfp inh: -5%; BAZ2B block: inconclusive

What do the screens show for `CCCCCCCCCCOC(=O)Cn1c(COc2ccccc2)[n+](C)c2ccccc21`?
G9a block: -12%; Sfp inh: 40µM*; BAZ2B block: -2%; JMJD2A Tudor: -28%; HP1b binding inh: 16%

Results for CCOC(=O)CCCN1C(=O)CCn2nc(-c3cn(C)c4ccccc34)cc21 ?
G9a block: 4%[59 µM]; BAZ2B block: -29%; JMJD2A Tudor: -26%; HP1b binding inh: 34%

Results for Cc1nc(SCC(=O)Nc2cccc(Cl)c2)n[nH]1 ?
G9a block: 0%[12.7 µM]; Sfp inh: -2%; BAZ2B block: 2%; JMJD2A Tudor: 2%; HP1b binding inh: 28%

How did CC(C)OC(=O)CC(=O)CSc1nc2c(cc1C#N)CCC2 do in these assays?
G9a block: 45µM*; Sfp inh: -21%; BAZ2B block: -17%; JMJD2A Tudor: 2%; HP1b binding inh: 55%

How did CCCCSc1nnc(-c2ccc(NC(=O)CCc3ccccc3)cc2)n1C do in these assays?
G9a block: -8%[59 µM]; Sfp inh: 12%; BAZ2B block: -5%; JMJD2A Tudor: -10%; HP1b binding inh: 6%

What do the screens show for `FC(F)(F)c1cccc(/C=N/NC(=S)NC2CCCCC2)c1`?
G9a block: 26%; Sfp inh: 13%; BAZ2B block: -10%; JMJD2A Tudor: -20%; HP1b binding inh: -1%

How did Cc1cccc(Cn2c(Cc3ccccc3)nc3ccccc32)c1 do in these assays?
G9a block: 27%[59 µM]; Sfp inh: 56µM*; BAZ2B block: 64%; JMJD2A Tudor: 48%; HP1b binding inh: 62%

What do the screens show for `O=C(O)CCc1ccc(-c2ccccc2)n1-c1ccc(C(=O)O)cc1`?
G9a block: 14µM*!; Sfp inh: -5%; BAZ2B block: -5%; JMJD2A Tudor: -31%; HP1b binding inh: 25%

How did CCOC(=O)c1ccc(NC(=O)CSCC(=O)OCC(=O)c2ccccc2)cc1 do in these assays?
G9a block: -5%[59 µM]; Sfp inh: 14%; BAZ2B block: 2%; JMJD2A Tudor: -17%; HP1b binding inh: 29%

Results for CCOc1cc(C2C(C#N)=C(N)OC(C)=C2C(C)=O)cc(Br)c1O (centres undefined) ?
G9a block: inconclusive; Sfp inh: 7%; BAZ2B block: inconclusive; JMJD2A Tudor: 89µM*; HP1b binding inh: -17%

How did CNNC(=S)Nc1cccc(C(F)(F)F)c1 do in these assays?
G9a block: -32%; Sfp inh: -5%; BAZ2B block: -28%; JMJD2A Tudor: -3%; HP1b binding inh: 51%

What do the screens show for `C#CCOCCOCCOCCNc1nc(N2CCN(C(=O)[C@H](CCCCN)n3cc(C(N)[C@H](C)CC)nn3)CC2)nc(N2CCN(C(=O)[C@H](CCC(=O)O)n3cc(C(N)[C@H](C)CC)nn3)CC2)n1` (some centres undefined)?
G9a block: inconclusive; Sfp inh: inconclusive; BAZ2B block: 79µM*; JMJD2A Tudor: 50µM*; HP1b binding inh: 44%

Results for COc1ccc(N=C2NN=C(c3c(C)[nH]c4ccccc34)CS2)cc1 ?
G9a block: 8.9µM*; Sfp inh: 35µM*; BAZ2B block: 40µM*; JMJD2A Tudor: inconclusive; HP1b binding inh: inconclusive

Results for COc1cc(/C=N/NC(=O)c2ccccn2)ccc1OC(=O)c1ccccc1Br ?
G9a block: 22%; Sfp inh: -3%; BAZ2B block: 0%; JMJD2A Tudor: -21%; HP1b binding inh: 37%

Results for COc1ccc(OC)c(NC(=O)CN(c2ccc(OC)c(Cl)c2)S(C)(=O)=O)c1 ?
G9a block: 10%[59 µM]; Sfp inh: -8%; BAZ2B block: 8%; JMJD2A Tudor: -31%; HP1b binding inh: 10%

How did N#Cc1c2nc3ccccc3nc2n2cc(NC(=O)c3ccc(F)cc3)ccc12 do in these assays?
G9a block: 3.2µM*; Sfp inh: inconclusive; BAZ2B block: inconclusive; JMJD2A Tudor: 18µM*; HP1b binding inh: -19%

Results for COc1ccc(Cc2nnc(NC(=O)C3CCN(C(=O)c4ccco4)CC3)s2)cc1 ?
G9a block: 79µM*; Sfp inh: -3%; BAZ2B block: -3%; JMJD2A Tudor: -17%; HP1b binding inh: -14%

How did Cc1cc(C(=O)NNc2ccc(Cl)cc2)no1 do in these assays?
Sfp inh: -17%; BAZ2B block: -5%; JMJD2A Tudor: -5%; HP1b binding inh: 57%

What do the screens show for `CC(=O)Nc1ccc2c(c1)nc(CN1CCCC1)n2C`?
G9a block: 18µM*; Sfp inh: -13%; BAZ2B block: -5%; JMJD2A Tudor: -1%; HP1b binding inh: 34%

Results for O=C(NNC(=O)c1cccc(C(F)(F)F)c1)c1ccncc1 ?
G9a block: 25µM*; Sfp inh: 16%; BAZ2B block: inconclusive; JMJD2A Tudor: -18%; HP1b binding inh: 15%

Results for CC(=O)N1CC[C@@H]2CC(=O)C[C@@H](C)[C@@H]21 ?
G9a block: 25%[135 µM]; Sfp inh: 13%

What do the screens show for `COCCNC(=S)N(CCc1c(C)[nH]c2ccc(C)cc12)Cc1ccco1`?
G9a block: 45µM*; Sfp inh: 10%; BAZ2B block: 35µM*; JMJD2A Tudor: inconclusive; HP1b binding inh: -15%
